A number with no mark means an inactive call. Results filed as inconclusive are left out. Entries that show only a call come without a potency. The source made the active and inactive calls. Unless noted, the call rests on the fitted dose curve; in most records, active means well fitted curve in the direction sought with a large enough effect in the repeat runs; inconclusive means weak or mixed curves; inactive means no such curve, though single readings can be large; an effect the other way counts as inactive or inconclusive.
Key:
[1] = biological target: Estrogen receptor (Homo sapiens) (UniProt P03372); assay: qHTS assay to identify small molecule agonists of the estrogen receptor alpha (ER-alpha) signaling pathway in the presence of an antagonist (AID 1259383; calls by dose curve; further: top concentration of the series differs between compounds; nearly all actives have a fitted effect of over 15% in size)
Estrogen receptor (Homo sapiens), sequence (P03372 whole entry, looked up): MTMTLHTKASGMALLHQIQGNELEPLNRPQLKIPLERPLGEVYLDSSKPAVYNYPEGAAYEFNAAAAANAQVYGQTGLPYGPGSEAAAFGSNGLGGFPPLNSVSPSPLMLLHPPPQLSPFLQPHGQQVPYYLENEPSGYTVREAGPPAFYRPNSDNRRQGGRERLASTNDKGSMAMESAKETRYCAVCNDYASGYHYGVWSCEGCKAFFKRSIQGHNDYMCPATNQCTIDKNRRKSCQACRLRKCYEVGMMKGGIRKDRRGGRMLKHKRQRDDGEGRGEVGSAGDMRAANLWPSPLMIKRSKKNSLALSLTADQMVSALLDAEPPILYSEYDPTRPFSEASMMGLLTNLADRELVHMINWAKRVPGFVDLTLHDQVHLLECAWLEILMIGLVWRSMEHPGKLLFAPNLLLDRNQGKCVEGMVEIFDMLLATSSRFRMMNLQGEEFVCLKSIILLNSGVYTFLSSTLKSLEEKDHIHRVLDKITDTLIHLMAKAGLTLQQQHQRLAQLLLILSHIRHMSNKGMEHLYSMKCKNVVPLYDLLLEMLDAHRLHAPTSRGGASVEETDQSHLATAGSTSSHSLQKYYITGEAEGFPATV
Outline: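 ER-alpha agonism measured under antagonist challenge: 10.0nM ICI-182,780 (final) plus compound, 15 concentrations, 22hr, VM7Luc4E2 ERE-luciferase cells. Read by luminescence.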

[2] = qHTS assay to identify small molecule agonists or antagonists of the thyroid stimulating hormone receptor (TSHR) signaling pathway - wild type cell line counter screen (AID 1259384; calls by dose curve)
Outline: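 Counter screen in untransfected Hek293: compounds (15-point titration, triplicate) plus phosphodiesterase inhibitor Ro20-1724 added after 18 h plating; 30 min RT. Intracellular cAMP via competitive d2/cryptate immunoassay, 1 h incubation.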

[3] = biological target: Thyrotropin receptor (Homo sapiens) (UniProt P16473); assay: qHTS assay to identify small molecule antagonists of the thyroid stimulating hormone receptor (TSHR) signaling pathway (AID 1259385; calls by dose curve; further: nearly all actives have a fitted effect of over 20% in size)
Thyrotropin receptor (Homo sapiens), sequence (P16473 whole entry, looked up): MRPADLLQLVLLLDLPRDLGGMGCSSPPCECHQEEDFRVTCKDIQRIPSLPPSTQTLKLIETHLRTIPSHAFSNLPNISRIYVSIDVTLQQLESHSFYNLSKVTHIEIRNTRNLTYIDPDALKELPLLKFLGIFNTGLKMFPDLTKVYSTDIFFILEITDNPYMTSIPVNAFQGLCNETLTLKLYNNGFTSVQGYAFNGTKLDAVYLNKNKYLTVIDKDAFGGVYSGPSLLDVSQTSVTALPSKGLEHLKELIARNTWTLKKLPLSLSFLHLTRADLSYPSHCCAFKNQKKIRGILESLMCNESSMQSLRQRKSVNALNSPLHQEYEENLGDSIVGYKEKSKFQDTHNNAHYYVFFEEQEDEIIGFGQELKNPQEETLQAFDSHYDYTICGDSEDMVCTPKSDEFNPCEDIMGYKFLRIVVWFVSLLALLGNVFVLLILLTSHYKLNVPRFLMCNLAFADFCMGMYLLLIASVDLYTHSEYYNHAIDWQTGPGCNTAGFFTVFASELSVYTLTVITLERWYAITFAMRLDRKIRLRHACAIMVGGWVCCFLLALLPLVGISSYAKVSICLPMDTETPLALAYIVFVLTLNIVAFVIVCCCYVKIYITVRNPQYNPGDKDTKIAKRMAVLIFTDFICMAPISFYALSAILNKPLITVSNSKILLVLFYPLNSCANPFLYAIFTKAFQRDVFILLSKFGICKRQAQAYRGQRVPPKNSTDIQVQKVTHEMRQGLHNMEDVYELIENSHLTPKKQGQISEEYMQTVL
Outline: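 Antagonist mode: compound-treated TSHR-expressing HEK293 cells were stimulated with 1.5 ng/mL TSH (final) in presence of Ro20-1724 for 30 min at RT. HTRF cAMP detection after 1 h; each compound tested at 15 concentrations, triplicate.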

[4] = qHTS assay to identify small molecule agonists of the estrogen receptor alpha (ER-alpha) signaling pathway in the presence of an antagonist - cell viability counter screen (AID 1259386);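 further: series mostly up to about 92 µM; cells exposed to compounds for 22 h at 37 °C before the viability read; nearly all actives have a fitted effect of over 30% in size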
Outline: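 Steps: 5-day stripped-FBS culture; seed and incubate 24hr; add ICI-182,780 (10.0nM final); pin 15-point compound titration; incubate 22hr at 37C; add CellTiter-Fluor at 21hr; read fluorescence.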

[5] = biological target: Progesterone receptor (Homo sapiens) (UniProt P06401); assay: qHTS assay to identify small molecule agonists of the progesterone receptor (PR) signaling pathway (AID 1346784; calls by dose curve; further: nearly all actives have a fitted effect of over 30% in size)
Progesterone receptor (Homo sapiens), sequence (P06401 whole entry, looked up): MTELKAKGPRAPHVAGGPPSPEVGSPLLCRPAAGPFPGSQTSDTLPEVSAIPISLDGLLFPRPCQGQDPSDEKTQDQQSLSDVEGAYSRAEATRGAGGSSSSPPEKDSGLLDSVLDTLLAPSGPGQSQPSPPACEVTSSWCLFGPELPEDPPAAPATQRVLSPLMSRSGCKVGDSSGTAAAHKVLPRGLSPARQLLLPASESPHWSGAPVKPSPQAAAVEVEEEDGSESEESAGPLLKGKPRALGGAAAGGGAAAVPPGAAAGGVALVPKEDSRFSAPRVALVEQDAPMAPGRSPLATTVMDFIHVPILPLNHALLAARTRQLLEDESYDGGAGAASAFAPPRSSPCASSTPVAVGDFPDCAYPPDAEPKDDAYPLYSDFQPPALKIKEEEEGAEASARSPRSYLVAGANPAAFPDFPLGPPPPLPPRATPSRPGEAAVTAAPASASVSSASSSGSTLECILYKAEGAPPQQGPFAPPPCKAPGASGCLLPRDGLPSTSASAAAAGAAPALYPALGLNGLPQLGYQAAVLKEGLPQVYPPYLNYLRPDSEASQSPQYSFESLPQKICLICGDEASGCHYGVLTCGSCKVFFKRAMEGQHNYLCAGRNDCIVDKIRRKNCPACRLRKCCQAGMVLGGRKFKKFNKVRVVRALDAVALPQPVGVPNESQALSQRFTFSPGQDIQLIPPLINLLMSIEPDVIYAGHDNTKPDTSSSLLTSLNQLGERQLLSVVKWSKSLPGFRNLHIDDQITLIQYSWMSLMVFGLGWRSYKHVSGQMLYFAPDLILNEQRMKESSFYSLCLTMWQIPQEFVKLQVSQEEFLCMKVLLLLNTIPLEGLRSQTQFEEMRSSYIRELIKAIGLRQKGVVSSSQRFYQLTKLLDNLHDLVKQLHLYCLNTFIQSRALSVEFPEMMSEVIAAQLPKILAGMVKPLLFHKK
Outline: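 HEK 293T PR-UAS-bla reporter cells, 2% charcoal-stripped FBS; 6 hr settle at 37C/5% CO2, compound (DMSO) 16 hr, LiveBLAzer B/G FRET substrate 2 hr RT, fluorescence intensity read.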

[6] = biological target: Progesterone receptor (Homo sapiens) (UniProt P06401); assay: qHTS assay to identify small molecule antagonists of the progesterone receptor (PR) signaling pathway (AID 1346795; active means well fitted inhibition curve with a large enough effect in the signal ratio in the repeat runs, not every such curve was filed as active; the % refers to the signal ratio)
Outline: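 Beta-lactamase reporter, HEK293T PR-UAS-bla line; 2% charcoal-stripped FBS; 6 hr pre-incubation, 37C/5% CO2. Compound + R5020 1 nM final, 16 hr. LiveBLAzer B/G FRET substrate, 2 hr RT; fluorescence intensity read.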

[7] = qHTS assay to identify small molecule antagonists of the progesterone receptor (PR) signaling pathway - cell viability counter screen (AID 1346798); further: series mostly up to about 92 µM; nearly all actives have a fitted effect of over 50% in size
Outline: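 Luminescence readout (CellTiter-Glo, 30 min, RT) of viability in PR-UAS-bla HEK293T cells exposed to compound and R5020 agonist for 16 hr at 37C, 5% CO2; run in the same wells as the beta-lactamase reporter read.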

[8] = qHTS assay to identify small molecule antagonists of the TGF-beta/Smad signaling pathway - cell viability counter screen (AID 1346824); further: nearly all actives have a fitted effect of over 50% in size
Outline: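 Cytotoxicity counter-screen run in the same wells as the beta-lactamase Smad reporter read: CellTiter-Glo luminescence after 30 min at room temperature. HEK 293T SBE-bla cells had 5 hr compound exposure at 37 C with TGF-beta1 (0.25 ng/mL stock).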

[9] = qHTS assay to identify small molecule agonists of the TGF-beta/Smad signaling pathway - cell viability counter screen (AID 1346829); further: top concentration of the series differs between compounds; nearly all actives have a fitted effect of over 45% in size
Outline: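 CellTiter-Glo luminescence readout; SBE-bla HEK 293T cells, overnight plating, compound 5 hr at 37 C/5% CO2, then bla substrate 2 hr RT, then CellTiter-Glo 30 min RT.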

[10] = biological target: Thyrotropin-releasing hormone receptor (Homo sapiens) (UniProt P34981); assay: qHTS assay to identify small molecule antagonists of the thyrotropin-releasing hormone receptor (TRHR) signaling pathway (AID 1346877; active means well fitted inhibition curve with a large enough effect in the repeat runs, not every such curve was filed as active; further: series mostly up to about 51 µM)
Thyrotropin-releasing hormone receptor (Homo sapiens), sequence (P34981 whole entry, looked up): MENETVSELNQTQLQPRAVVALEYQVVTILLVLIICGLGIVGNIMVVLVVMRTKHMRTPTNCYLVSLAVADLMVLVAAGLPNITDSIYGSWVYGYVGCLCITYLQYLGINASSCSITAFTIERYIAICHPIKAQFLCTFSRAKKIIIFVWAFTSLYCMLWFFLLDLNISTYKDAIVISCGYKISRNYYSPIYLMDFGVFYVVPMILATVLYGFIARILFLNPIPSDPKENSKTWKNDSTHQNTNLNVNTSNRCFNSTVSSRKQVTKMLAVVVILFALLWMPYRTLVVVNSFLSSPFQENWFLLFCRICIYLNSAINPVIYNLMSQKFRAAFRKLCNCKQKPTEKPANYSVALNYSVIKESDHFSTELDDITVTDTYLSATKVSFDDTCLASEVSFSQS
Outline: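 Human TRHR in HEK293 cells; inhibition of the intracellular calcium rise triggered by 1 nM TRH was followed by fluorescence over 3 min. Compounds were run at 15 concentrations, three replicates each.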

[11] = biological target: Thyrotropin-releasing hormone receptor (Homo sapiens) (UniProt P34981); assay: qHTS assay to identify small molecule agonists of the thyrotropin-releasing hormone receptor (TRHR) signaling pathway (AID 1346891; calls by dose curve;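 further: HEK293 cells expressing TRHR with calcium dye readout; series mostly up to about 58 µM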)
Outline: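 HEK293/TRHR cells, 1500 per well, 18 h 37 °C; Ca dye 2 h 37 °C; pin-tool compound addition (agonist mode); kinetic fluorescence 3 min, 1 s reads; 15 concentrations, triplicate.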

[12] = Human pregnane X receptor (PXR) small molecule agonists, qHTS cell viability counter screen (AID 1346977); further: nearly all actives have a fitted effect of over 50% in size
Outline: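 Fluorescence read-out (CellTiter-Fluor) of viability in PXR-Luc HepG2 cells, multiplexed with the luciferase agonist read. Compounds in DMSO added after 5hr plating; 24hr total exposure at 37C, 5% CO2.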

[13] = Caspase-3/7 induction in HepG2 cells by small molecules, qHTS assay (AID 1346978); further: nearly all actives have a fitted effect of over 15% in size
Outline: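 Caspase-3/7 induction was measured by Caspase-Glo 3/7 luminescence (30 min, room temperature) after a 17 hr compound exposure of wild-type HepG2 cells seeded at 2,000 per well and pre-incubated 5 hr.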

[14] = Caspase-3/7 induction in CHO-K1 cells by small molecules, qHTS cell viability counter screen (AID 1346979); further: nearly all actives have a fitted effect of over 35% in size
Outline: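 CHO-K1 wt, 1,500 cells/well; 5hr pre-incubation 37C/5% CO2; compound pin transfer (DMSO); 16hr exposure; CellTiter-Fluor added, 1hr, fluorescence read.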

[15] = Caspase-3/7 induction in CHO-K1 cells by small molecules, qHTS assay (AID 1346980); further: nearly all actives have a fitted effect of over 15% in size
Outline: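 Luminescent Caspase-Glo 3/7 read (30min, room temperature) quantified apoptosis induction. Cells were wild-type CHO-K1, treated with compound for 17hr at 37 C and 5% CO2.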

[16] = Caspase-3/7 induction in HepG2 cells by small molecules, qHTS cell viability counter screen (AID 1346981); further: series mostly up to about 92 µM; nearly all actives have a fitted effect of over 30% in size
Outline: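 The parent HepG2 line is plated at 2,000 cells per well and rested 5 hr before compound pinning from DMSO stocks. Following a 16-hr treatment at 37 C, a fluorogenic live-cell substrate (CellTiter-Fluor) reports viability after 1 hr.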

[17] = biological target: Nuclear receptor subfamily 1 group I member 2 (Homo sapiens) (UniProt O75469); assay: Human pregnane X receptor (PXR) small molecule agonists, qHTS assay (AID 1346982); further: nearly all actives have a fitted effect of over 35% in size; further: potency means the concentration at half of the fitted maximal effect
Nuclear receptor subfamily 1 group I member 2 (Homo sapiens), sequence (O75469 whole entry, looked up): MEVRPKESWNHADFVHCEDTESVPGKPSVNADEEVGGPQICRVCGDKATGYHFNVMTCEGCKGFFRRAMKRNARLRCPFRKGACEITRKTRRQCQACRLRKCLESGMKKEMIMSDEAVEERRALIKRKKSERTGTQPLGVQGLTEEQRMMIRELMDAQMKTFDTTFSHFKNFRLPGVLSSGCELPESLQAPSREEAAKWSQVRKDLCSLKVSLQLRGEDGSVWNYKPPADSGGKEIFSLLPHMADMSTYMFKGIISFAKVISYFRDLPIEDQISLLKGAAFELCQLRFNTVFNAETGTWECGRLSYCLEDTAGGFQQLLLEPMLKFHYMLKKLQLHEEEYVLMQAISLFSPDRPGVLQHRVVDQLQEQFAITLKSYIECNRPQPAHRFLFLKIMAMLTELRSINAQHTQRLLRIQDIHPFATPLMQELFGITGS
Outline: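 After plating in 5% charcoal-stripped FBS and a 5 hr rest, PXR-Luc HepG2 cells received compounds in DMSO. Following 24 hr at 37 C, ONE-Glo was added and light output read.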

[18] = qHTS assay to identify small molecule agonists of the progesterone receptor (PR) signaling pathway - cell viability counter screen (AID 1346799; calls by dose curve; further: nearly all actives have a fitted effect of over 45% in size)
Outline: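 HEK293T PR-UAS-bla, 3,000 cells/well, 2% charcoal-stripped FBS; 6 h settle, compound 16 h at 37C/5% CO2; LiveBLAzer 2 h RT, then CellTiter-Glo 30 min RT, luminescence read.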

[19] = qHTS assay to identify small molecule agonists of the TGF-beta/Smad signaling pathway (AID 1346859; active means well fitted activation curve with a large enough effect in the signal ratio in the repeat runs, not every such curve was filed as active; the % refers to the signal ratio; further: series mostly up to about 77 µM)
Outline: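 Read-out: fluorescence at 460 and 530 nm (405 nm excitation) after a 2 hr room-temperature incubation with beta-lactamase FRET substrate. SBE-bla HEK 293T cells had been treated with test compounds for 5 hr at 37 C.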

Row | SMILES | Potency [1] | outcome [2] | outcome [3] | outcome [4] | Potency [5] | Potency [6] | outcome [7] | outcome [8] | outcome [9] | outcome [10] | Potency [11] | outcome [12] | outcome [13] | Potency [14] | outcome [15] | outcome [16] | Potency [17] | Potency [18] | outcome [19]
1 | CCCC(=O)CC | inactive | inactive | inactive | inactive | inactive | inactive | inactive | inactive | inactive | inactive | inactive | inactive | inactive | inactive | inactive | inactive | inactive | – | –
2 | Cc1cc(=O)oc2cc(O[C@@H]3SC[C@@H](O)[C@H](O)[C@H]3O)ccc12 | inactive | inactive | inactive | inactive | inactive | inactive | inactive | – | – | – | – | inactive | inactive | inactive | inactive | inactive | inactive | inactive | –
3 | NNC(=O)OCc1ccccc1 | inactive | inactive | inactive | inactive | inactive | inactive | inactive | inactive | inactive | inactive | inactive | inactive | inactive | inactive | inactive | inactive | 54.5 µM (active) | inactive | inactive
4 | C=CCn1cc[n+](C)c1 | inactive | inactive | inactive | inactive | inactive | inactive | inactive | – | inactive | inactive | inactive | inactive | inactive | inactive | inactive | inactive | inactive | inactive | inactive
5 | C/C=C/C(=O)CCCC | inactive | inactive | inactive | inactive | inactive | inactive | inactive | inactive | inactive | inactive | inactive | inactive | inactive | inactive | inactive | inactive | inactive | inactive | –
6 | CCCc1ccc(O)c(OC)c1 | inactive | inactive | inactive | inactive | inactive | – | inactive | inactive | inactive | inactive | inactive | inactive | inactive | inactive | inactive | inactive | inactive | inactive | inactive
7 | CCCCCCCCCCCCCCBr | inactive | inactive | inactive | inactive | inactive | inactive | inactive | inactive | inactive | inactive | inactive | inactive | inactive | inactive | inactive | inactive | inactive | – | –
8 | CC(C)C(=O)Nc1cccc(C2CN3CCSC3=N2)c1 (configuration not stated) | inactive | inactive | inactive | inactive | inactive | inactive | inactive | inactive | – | inactive | inactive | inactive | inactive | inactive | inactive | inactive | inactive | inactive | inactive
9 | CCCCCCCCCCCCCC(=O)OCC | inactive | inactive | inactive | inactive | inactive | – | inactive | inactive | inactive | inactive | inactive | inactive | inactive | inactive | inactive | – | inactive | inactive | –
10 | CCCCOCCCC | inactive | inactive | inactive | – | inactive | – | inactive | inactive | inactive | inactive | inactive | inactive | inactive | inactive | inactive | inactive | inactive | inactive | inactive
11 | C[C@@H]1CCC[C@H](C)N1CCCC(O)(c1ccccc1)c1ccccn1 (some centres not stated) | inactive | inactive | inactive | – | inactive | inactive | inactive | inactive | inactive | inactive | inactive | inactive | inactive | inactive | inactive | inactive | inactive | inactive | inactive
12 | Clc1cc(Cl)c(Cl)c(Cl)c1Cl | inactive | inactive | inactive | inactive | inactive | – | inactive | inactive | inactive | inactive | inactive | inactive | inactive | inactive | inactive | – | inactive | inactive | inactive
13 | CCCCCCCOC(C)=O | inactive | inactive | – | inactive | inactive | inactive | inactive | inactive | inactive | inactive | inactive | inactive | inactive | inactive | inactive | inactive | inactive | inactive | inactive
14 | COC(=O)/C=C(\C)CCC=C(C)C | inactive | inactive | inactive | – | inactive | inactive | inactive | inactive | inactive | inactive | inactive | inactive | – | inactive | inactive | inactive | 61.1 µM (active) | inactive | –
15 | COC(=O)c1ccc(C(=O)O)cc1 | inactive | inactive | inactive | inactive | inactive | – | inactive | inactive | inactive | – | – | inactive | – | inactive | inactive | inactive | inactive | inactive | inactive
16 | COCc1nnc(-c2ccc[n+]([O-])c2)n1-c1c(Cl)c(Cl)cc2[nH]c(=O)c(=O)[nH]c12 | inactive | inactive | inactive | inactive | inactive | – | inactive | inactive | inactive | – | – | inactive | inactive | inactive | inactive | inactive | inactive | inactive | inactive

Source: PubChem BioAssay (Tox21)
